Assay outcomes as filed in PubChem.
Gal4-VP16 FLuc = Gal4-VP16 reporter inhibition counter-screen; Drosophila S2 Gal4-VP16 UAS-luciferase, luminescence, 20 h; actives 3.5% (n = 310,000); Potency, µM (doses to about 53.6 µM), for inactives: top-dose activity, negative = inhibition, hits mostly inhibitors; AID 2546;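 note: Gal4-VP16 expression switched on by copper sulfate through the metallothionein promoter; nearly all actives have a fitted effect of over 50% in size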
TDP1 cell noCPT = qHTS for Inhibitors of human tyrosyl-DNA phosphodiesterase 1 (TDP1): qHTS in cells in absence of CPT; DT40 Tdp1-/- hTDP1 cells, no CPT, ATP luminescence, 48 h; Potency, µM (doses to about 46.2 µM), for the others: at the highest dose activity change, negative = growth inhibition, hits mostly inhibitors; actives 15% (n = 420,000); note: nearly all actives have a fitted effect of over 55% in size
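Cells were dispensed at 400 per well, compounds added by pin tool, plates incubated ≥48 hr at 37 °C, then CellTiter-Glo added for 30 min at room temperature before luminescence reading. Line: DT40 Tdp1-/- complemented with hTDP1; camptothecin omitted.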
DT40 TDP1 CPT = growth inhibition of DT40 Tdp1-/-;hTDP1 cells with camptothecin (screen for TDP1 inhibitors); chicken DT40 Tdp1-/-;hTDP1 cells + 20 nM CPT, ATP luminescence, 48 h; Potency, µM (series often up to 46.2 µM), for inactives: top-dose activity change, negative = growth inhibition, actives largely listed as inhibitors; actives 12% (n = 420,000); AID 686979; note: nearly all actives have a fitted effect of over 55% in size
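Chicken DT40 Tdp1-/- cells complemented with human TDP1, 400 cells/well, exposed to compounds plus 20 nM camptothecin for at least 48 h at 37 C; viability read as ATP content by CellTiter-Glo luminescence.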
ELG1 repair inh = ELG1-dependent DNA repair inhibition. Potency, µM (highest dose often 46.1 µM), without a hit: at the highest dose activity change, negative = inhibition, hits mostly inhibitors. actives 2.3% (n = 330,000). AID 504467. HEK293T ELG1-luciferase reporter, luminescence, 16 h; DNA damage induced by 5-fluorouridine; note: nearly all actives have a fitted effect of over 55% in size
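Luminescence from the luciferase reporter, measured 30 min after ONE-Glo reagent at room temperature, was the read-out. Beforehand, 2,000 cells per well were exposed for 16 hr at 37 °C to 5-fluorouridine together with compound or vehicle.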
12-LOX inh = inhibitors of human 12S-lipoxygenase ALOX12. purified 12hLO, xylenol orange hydroperoxide absorbance. actives 1.1% (n = 580,000). AID 1671190. Potency, µM (highest dose often 108 µM), inactives show top-dose activity change, negative = inhibition, usual class: inhibitors
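Purified human 12hLO (150 nM final) in 25 mM Hepes, 0.01% Triton X-100, pH 7.0 was preincubated 15 min at room temperature with compound. Then 40 uM arachidonic acid was added, 30 min. Hydroperoxide was read by Fe-XO absorbance ratio 573/405 nm.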
RORgamma inh = blocks mouse ROR gamma transcriptional activity. actives 5.4% (n = 310,000). Potency, µM (top dose mostly 53.6 µM), for inactives: at the top dose activity change, negative = inhibition, most hits filed as inhibitors. P51450. Drosophila S2 Gal4-RORgamma UAS-luciferase reporter, 20 h; note: nearly all actives have a fitted effect of over 60% in size
Target sequence (P51450 whole entry, looked up, the tested form may be a part): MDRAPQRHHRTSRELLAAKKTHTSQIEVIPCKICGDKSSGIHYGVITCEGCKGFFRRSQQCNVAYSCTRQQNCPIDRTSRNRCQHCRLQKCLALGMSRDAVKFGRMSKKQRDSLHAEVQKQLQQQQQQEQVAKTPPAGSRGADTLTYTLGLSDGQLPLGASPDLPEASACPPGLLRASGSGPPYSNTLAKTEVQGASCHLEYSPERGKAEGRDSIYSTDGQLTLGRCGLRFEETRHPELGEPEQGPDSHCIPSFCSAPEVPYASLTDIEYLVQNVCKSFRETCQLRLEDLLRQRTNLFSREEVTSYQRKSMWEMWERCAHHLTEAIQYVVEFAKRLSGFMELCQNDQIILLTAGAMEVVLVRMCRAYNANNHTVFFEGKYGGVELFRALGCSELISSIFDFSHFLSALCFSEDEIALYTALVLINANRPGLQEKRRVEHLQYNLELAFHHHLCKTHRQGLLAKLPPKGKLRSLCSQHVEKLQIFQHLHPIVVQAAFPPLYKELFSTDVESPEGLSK
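ROR gamma transcriptional activity was tracked as Gal4-UAS luciferase output in stably transfected Drosophila Schneider cells, with compound added 1 hr before 700 uM copper sulfate induction and a 20 hr ambient-temperature incubation.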
* marks the source's active call; other numbers are inactive results; ? = inconclusive; nt = no result given; [ ] = another dose, or the depositor's remark. Sampled rows, rich in hits. Any-hit rate of the full collection: about 15%. Calls come from the whole dose curve; as a rule, active = well fitted curve in the direction sought with a large enough effect; inconclusive = small, poorly fitted or top-dose-only effect, or another doubt; inactive = no such curve, though single readings can be large; an effect the other way counts as inactive or inconclusive. % is set by controls: 0 for no effect and ±100 for the full control effect; potency is the fitted concentration of half-maximal effect.

SMILES | Gal4-VP16 FLuc | TDP1 cell noCPT | DT40 TDP1 CPT | ELG1 repair inh | 12-LOX inh | RORgamma inh
O=C(O)C(=Cc1ccc([N+](=O)[O-])cc1)c1cccc(Cl)c1 | nt | ? | 8.2µM* | nt | -5.4% | nt
COc1cccc(-c2c(-c3cc(OC)cc(OC)c3)n(C)c3ccc(-c4cnc(OC)nc4)cc23)c1 | nt | 14.6µM* | ? | ? | -1.2% | nt
COc1cccc(-c2noc(CC3CCN(C(=O)c4cccc(F)c4)CC3)n2)c1 | nt | nt | nt | nt | 34.8% | nt
O=C(NC1CC1)[C@@H]1C[C@H](Oc2cccnc2)CN1C(=O)CCc1c[nH]c2ccccc12 | nt | nt | nt | nt | 15.2% | nt
N#Cc1c(CSCC(=O)O)cc(=O)n2c1[nH]c1ccccc12 | 6.5% | 21.8% | -6.0% | -9.0% | 0.8% | -16.2%
COc1cc(NC(=O)N2CCc3nc(Nc4cc(Cl)cc(Cl)c4)ncc3C2)cc(OC)c1OC | nt | ? | 23.1µM* | nt | -24.9% | nt
CS(=O)(=O)N(CC(=O)Nc1ccccc1C(=O)NCc1ccco1)c1ccccc1F | -2.0% | -27.5% | 2.6% | 7.7% | 4.6% | 7.5%
CC(C)Cn1cnc2c1c(=O)n(CC(=O)NC1CCCCCC1)c(=O)n2Cc1ccccc1 | nt | nt | nt | nt | -5.9% | nt
O=C(Oc1ccc(Br)cc1C(=S)N1CCCC1)c1ccccc1F | -3.7% | -21.2% | -25.3% | 1.4% | -13.2% | -0.9%
C=CCNc1nc(Nc2ccccc2F)nc(OCC)n1 | 11.0%[10 µM] | -26.3% | ? | ? | 1.1% | 12.6µM*
CCc1c(C)sc2c1CCN(C(=O)Nc1ccccc1C(F)(F)F)C2c1ccccc1 (centres undefined) | nt | 7.31µM* | ? | nt | -17.1% | nt
CC(C)NCC(=O)Nc1c2c(nc3ccccc13)CCC2 | 17.5% | -12.4% | -22.9% | -1.5% | ? | -32.0%
CC1=C(C(=O)OC(C)C)C(c2ccccc2Cl)CC(=O)N1 (centres undefined) | -24.6% | 11.6µM* | 20.6µM* | 0.4% | -16.5% | -4.9%
NC(=O)c1sc2nc3c(c(-c4ccco4)c2c1N)CCC3 | 9.6% | 14.1µM* | ? | ? | -51.6% | 5.0%
CCc1ccc(CCC(=O)NC2CC3CCC2C3)cc1 (centres undefined) | nt | nt | nt | nt | 14.4% | nt
CC(C)NC(=O)N[C@H]1C[C@@H](c2nc(-c3ccncc3)no2)N(C)C1 | nt | nt | nt | nt | 13.8%[176 µM] | nt
OC(CN1CCOCC1)CN(c1ccccc1)c1ccccc1 (centres undefined) | -9.0% | 11.6µM* | ? | -2.7% | ? | 2.3%
CN(CC(=O)Nc1ccc(N2CCOCC2)cc1)Cc1cc(=O)n2ccsc2n1 | -18.1% | ? | 18.4µM* | -17.6% | -0.1% | 29.9%
CC(C)Oc1ccc(C(=O)Nc2ccccc2N2CCOCC2)cc1 | -0.1% | -14.8% | 3.6% | 10.6% | -1.2% | 9.0%
O=C1c2ccccc2C(Nc2ccc(S(=O)(=O)N3CCCCC3)cc2)N1c1ccccn1 (centres undefined) | -7.4% | 20.6µM* | ? | ? | 35.0% | -38.7%
CC(=O)c1ccc(N2C(=O)N(Cc3ccccc3C#N)c3ccccc3S2(=O)=O)cc1 | nt | ? | 16.4µM* | nt | -0.7% | nt
O=C1NC[C@@H](c2ccccc2)OC(=O)[C@@H](Cc2ccc(F)cc2)C/C=C\C[C@@H]1CC(=O)N(CCO)Cc1ccccc1 | nt | 16.4µM* | ? | 20.6µM* | 8.9% | nt
CC(C)c1ccc(N2C(=O)N(Cc3ccccc3Cl)c3ccccc3S2(=O)=O)cc1 | nt | 18.4µM* | ? | nt | -16.9% | nt
CN1CCC(N(C)C(=O)CCC[C@@H]2[C@H]3CCCN4CCC[C@@H](CN2Cc2ccccc2)[C@@H]34)CC1 | nt | nt | nt | nt | 38.1% | nt
CC(C)(C)c1ccc(CC(=O)N2CCC2(C)C(=O)NCc2cccc3ccccc23)cc1 (centres undefined) | nt | 25.9µM* | 23.1µM* | nt | -22.6% | nt
